Measurements published in PubChem BioAssay (NCI).
About 83,000 compounds went through this panel and 20% of them were active in at least one assay; those are over-represented in the sample as a whole.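 96-well plates, one dose, 48 hours. Percent growth reported; active if below 10.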 Unmarked numbers belong to inactive results. Calls of active or inactive are those of the source.

Test system: MDA-MB-468 breast
Experiment: NCI-60 one-dose screen, 48 h (100 = growth as untreated, 0 = no growth, -100 = all killed)
Details: 10 µM unless noted

Question: How did the growth turn out when `CCOC(=O)c1cccc(NC2=C(Cl)C(=O)C(C)=C(C)C2=O)c1` was run?
Answer: -20.6% (active)

Question: How did the growth turn out when `NS(=O)(=O)c1cccc(Nc2nc(SCC(=O)c3ccc(Cl)cc3)nc3ccccc23)c1` was run?
Answer: 80.1%

Question: For `O=c1c2ccccc2[nH]n1Cc1ccc2c(c1)OCO2`, which growth is on record?
Answer: 94.5%

Question: `Cc1cc(Nc2nc(N3CCN(C)CC3)nc3ccccc23)n[nH]1` was tested. Which growth did it give?
Answer: 90%

Question: Which growth does the source give for `CC1=C(/C=C/C(C)=C/C=C/C(C)=C/C(=O)Nc2ccc(O)cc2)C(C)(C)CCC1` here?
Answer: 30.1%

Question: With `COc1ccc(C(=O)c2cc(OC)c(OC)c(OC)c2)cc1OC(=O)CCl` as the compound, how does the growth read?
Answer: 63.4%

Question: `CCOC(=O)c1nc2c3ccccc3ccn2c1C(=O)OC` was tested. Which growth did it give?
Answer: 92.1%

Question: `COc1ccc(C2Nc3ccccc3-n3cccc32)cc1` (stereo not given) was tested. Which growth did it give?
Answer: 108%

Question: How did the growth turn out when `CCOC(=O)c1cc(C#N)n2ncc3ccccc3c12` was run?
Answer: 87.9%

Question: `CCOC(=O)c1c(C)oc2ncnc(Nc3ccc(NC(=O)Nc4cccc(Cl)c4)cc3)c12` was tested. Which growth did it give?
Answer: 49.7%

Question: How did the growth turn out when `NC(=O)c1ccc(Br)o1` was run?
Answer: 103%

Question: With `CN1CCN(CCCn2c3c(sc4ncccc43)c(=O)n3nnc(-c4ccccc4)c23)CC1` as the compound, how does the growth read?
Answer: 98.6%

Question: Which growth does the source give for `N/C(=N\OC(=O)CSc1nc2ccccc2s1)c1ccc2ccccc2c1` here?
Answer: 102%

Question: `COC(=O)c1nc(-c2ccccc2)oc1S(=O)(=O)NCC(c1ccc(Cl)cc1)N1CCCCC1` (stereo not given) was tested. Which growth did it give?
Answer: 37%

Question: For `COC(=O)[C@]12CC[C@@H](C)[C@H](C)[C@@H]1C1=CC[C@@H]3[C@@]4(C)C(C=O)=C[C@@](C)(COC(=O)c5ccco5)C4=CC[C@@]3(C)[C@]1(C)CC2`, which growth is on record?
Answer: 5.01% (active)

Question: With `COc1ncc(-c2ccc3ncnc(Nc4cccc(Cl)c4)c3c2)cc1N(S(C)(=O)=O)S(C)(=O)=O` as the compound, how does the growth read?
Answer: -3.15% (active)

Question: Which growth does the source give for `C=CCNC(=O)Cc1c(-c2ccc(OC)cc2)oc2c(OC)c3c(c(OC)c12)OCO3` here?
Answer: 94.9%

Question: How did the growth turn out when `NC(=S)N/N=C(/c1ccccc1)c1ccccc1N` was run?
Answer: 18.4%

Question: Which growth does the source give for `CCc1cc(OC(=O)N2CCN(CCC(C)(COC(C)(C)C)COC(C)(C)C)CC2)ccc1Nc1cc(-c2ccc(-n3cccn3)cc2)[nH]n1` here?
Answer: 82.4%

Question: Which growth does the source give for `O=C(COc1ccccc1)N1N=C(c2ccc(Cl)cc2)CC1c1c[nH]c2ccccc12` (stereo not given) here?
Answer: 85.7%

Question: With `CC(C)(O)C#CC#CC(C)(C)O` as the compound, how does the growth read?
Answer: 97.7%

Question: With `CCOC(=O)c1ccc2c(c1)nc(-c1ccccc1)n2C1CCCCC1` as the compound, how does the growth read?
Answer: 118%

Question: For `Brc1ccc2c(c1)c(-c1nc(-c3c[nH]c4ncccc34)cs1)cn2CCCN1CCCCC1`, which growth is on record?
Answer: -15% (active)

Question: Which growth does the source give for `O=S(=O)(Nc1ccc(F)cc1F)c1ccc(-c2cnc(C3CC3)o2)cc1` here?
Answer: 2.58% (active)

Question: With `C#Cc1nc(C2=C(C)C(OC(=O)CCC(=O)O)CC2)cs1` (stereo not given) as the compound, how does the growth read?
Answer: 99.6%

Question: With `O=C(Cn1c(=O)sc2nc3ccccc3nc21)Nc1ncc(Cc2cccc(Cl)c2Cl)s1` as the compound, how does the growth read?
Answer: 107%

Question: `COc1cc2c(c(OC)c1OC)-c1ccc(SC)c(=O)cc1[C@@H](NC1OC(CO)C(O)C(O)C1O)CC2` (stereo not given in full) was tested. Which growth did it give?
Answer: 23.6%

Question: Which growth does the source give for `O=C1C=CC(=O)N1c1cccc(Cl)c1` here?
Answer: 86.7%

Question: With `CC[n+]1ccc2c(c1)C(=O)c1nccc3c1c-2nc1ccccc13` as the compound, how does the growth read?
Answer: -52.3% (active)

Question: How did the growth turn out when `CCCCSCC(=O)c1ccccc1` was run?
Answer: 113%

Question: For `O=c1ccc(-c2nc(N3CCOCC3)c3ccccc3n2)c[nH]1`, which growth is on record?
Answer: 95.8%

Question: With `OC(c1cccc(C(F)(F)F)c1)c1cnccc1NC1CCCCC1` (stereo not given) as the compound, how does the growth read?
Answer: 33%

Question: For `Nc1cc2ccncc2c2ccccc12`, which growth is on record?
Answer: 71.7%

Question: With `CN(C)CCCNc1c2ccccc2nc2c1oc1ccc(Cl)cc12` as the compound, how does the growth read?
Answer: 5.14% (active)

Question: How did the growth turn out when `Cn1cc(-c2ccc3c(Nc4cccc(NC(=O)Nc5cccc(F)c5)c4)ncnc3c2)cn1` was run?
Answer: 3.69% (active)

Question: With `CCCCOc1ccc(/C=N/Nc2cc(C)nc3ccc(Br)cc23)cc1` as the compound, how does the growth read?
Answer: 32.2%

Question: With `CC(C)CC1NC(=O)C(CC(C)C)N(CO)C1=O` (stereo not given) as the compound, how does the growth read?
Answer: 99.3%

Question: For `COc1cc(/C=C/C(=O)/C=C/c2ccc(-n3ccnc3)cc2)ccc1O`, which growth is on record?
Answer: 37.8%

Question: With `CCOc1cccc(/C=N\Nc2nc(=O)cc(C(=O)OC)s2)c1O` as the compound, how does the growth read?
Answer: 49.9%

Question: Which growth does the source give for `C(=N/Nc1ncc(-c2cc3cc(-c4ccccc4)ccc3o2)s1)/c1cccs1` here?
Answer: 77.6%
